Results from PubChem BioAssay AID492953 (The Scripps Research Institute Molecular Screening Center, 2010).
Among all 340,000 compounds or so, about 4,200 (1.2%) were called active. What follows is part of a selection rich in actives, with near analogues and random picks from the rest. Values without a mark were called inactive.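 The calls were made as follows: active = inhibition above the mean of all tested compounds plus 3 SD (cut at about 24% in these data); inactive = the rest.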

Biological target: Platelet-activating factor acetylhydrolase IB subunit alpha2 (Homo sapiens) (UniProt P68402)
Sequence (P68402 whole entry, looked up): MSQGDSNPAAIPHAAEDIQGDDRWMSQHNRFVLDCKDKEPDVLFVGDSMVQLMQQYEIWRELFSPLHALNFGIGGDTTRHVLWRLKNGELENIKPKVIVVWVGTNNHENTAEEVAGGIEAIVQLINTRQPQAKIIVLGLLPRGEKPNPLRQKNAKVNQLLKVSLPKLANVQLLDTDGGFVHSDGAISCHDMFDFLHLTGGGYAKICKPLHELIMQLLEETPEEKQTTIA
Assay: inhibition of PAF acetylhydrolase 1b subunit 2 – biochemical, fluorescence polarization, human, primary screen (AID 492953);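 also: 0% = enzyme with DMSO and 100% = wells lacking PAFAH1B2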
Settings: recombinant PAFAH1B2, FP-rhodamine activity probe, at 3.39 µM, hits give high values

Row | Compound | inhibition
1 | Cc1ccc(NS(=O)(=O)c2cc3c(cc2C)NC(=O)CO3)cc1 | 6.94%
2 | O=C1Nc2cc(Cl)c(Cl)cc2N(O)N1c1cc(Cl)cc(Cl)c1 | 6.99%
3 | CCCc1[nH]nc2c1C(C1CC=CCC1)C(C#N)=C(N)O2 (configuration not stated) | 27.5% (active)
4 | CCOc1ccc(NC(=O)CSc2nc3ccccc3c(=O)n2Cc2cccs2)cc1 | 6.05%
5 | CCCCN(CC)CCCNC(=O)c1ccc(CSc2nc3ccncc3[nH]2)cc1 | -2.43%
6 | CC1CCC2CCCCC2N1C(=O)c1cc([N+](=O)[O-])cc([N+](=O)[O-])c1 (configuration not stated) | 24.7% (active)
7 | O=C(Cc1ccccc1)Nc1cccc(NC(=O)c2ccccc2)c1 | 3.28%
8 | COc1ccc(C(=O)CSc2nnc(NC(=O)C3CC(=O)N(c4cccc(OC)c4)C3)s2)cc1 (configuration not stated) | -6.09%
9 | COc1ccc(C2(CNC(=O)C(c3ccccc3)c3ccccc3)CCOCC2)cc1OC | -0.88%
10 | Cc1ccc(C2CC(c3cccc(Br)c3)n3nc(N)nc3N2)cc1 (configuration not stated) | 0.4%
11 | Cc1ccc(S(=O)(=O)N2CCC(C(=O)N3CCCCCCC3)CC2)cc1 | -2.62%
12 | CC1CCN(S(=O)(=O)c2ccc(S(=O)(=O)NCc3ccco3)cc2)CC1 | 29.6% (active)
13 | N#Cc1c(-c2ccc(F)cc2)nc(-c2ccccc2)[nH]c1=O | 1.36%
14 | O=C1/C(=C\c2ccc(O)cc2)CCC1CNc1ccc(Cl)cc1 (configuration not stated) | -1.51%
15 | COc1cc(CC(=O)Nc2nc(-c3ccc(F)c(F)c3)cs2)cc(OC)c1OC | 1.73%
16 | Cc1ccc(CN(C)Cc2cc(=O)oc3cc(C)c(Cl)cc23)cc1 | 28.5% (active)
17 | CCc1ccccc1NC(=O)Cc1cn(C)c2ccccc12 | 4.1%
18 | Cc1ccc(N(CCC(=O)O)S(=O)(=O)c2cccc(C(F)(F)F)c2)cc1 | 19.6%
19 | O=C(C1CCN(CC2CCCCC2)CC1)N1CCCC1 | 0.2%
20 | CC(NC(=O)C1CCCN(S(=O)(=O)c2ccc(-n3cnnn3)cc2)C1)c1ccc(F)cc1 (configuration not stated) | 26.6% (active)
21 | COc1ccc(/C(N)=N/OC(=O)CCCc2ccccc2)cc1 | 6.71%
22 | CC(C)C(c1nnnn1CCc1ccccc1)N1CCN(C(=O)c2ccco2)CC1 (configuration not stated) | 3.54%
23 | O=C(O)c1ccc(-n2cccc2)cc1O | 4.37%

Row | Compound | inhibition
24 | COC(=O)[C@@]1(C)[C@H]2C(=O)N(Cc3ccccc3)C(=O)[C@H]2[C@H]2CN=C(SCC3CC3)N21 | 2.74%
25 | O=C(COc1cccc(-n2cnnn2)c1)NCCC1=CCCCC1 | 10.3%
26 | COCCSc1nnc(NC(=O)c2cc(OC)c(OC)cc2[N+](=O)[O-])s1 | 4.45%
27 | CCOc1ccccc1N(CC(=O)NC1CCCCC1)C(=O)CCCC(=O)Nc1ccccn1 | 2.23%
28 | Cc1ccc(-c2nc(CSCC(=O)NC3CCN(Cc4ccccc4)CC3)c(C)o2)cc1 | 3.88%
29 | CCC(=O)Nc1nnc(S(=O)(=O)N(CC(C)C)c2ccccc2)s1 | 17.8%
30 | COc1ccc(S(=O)(=O)N2CCOC2CNC(=O)C(=O)NCc2ccncc2)cc1C (configuration not stated) | 1.87%
31 | COc1cccc(N2CCN(CC(=O)Nc3ccnn3C3CCCC3)CC2)c1 | 1.78%
32 | O=C1CCN(C(=S)NCCc2ccccc2)CC1 | 1.71%
33 | O=C(NCC(c1cccs1)N1CCOCC1)c1cc(Cl)ccc1[N+](=O)[O-] (configuration not stated) | 5.77%
34 | COc1ccc(CCNC(=S)N2CCN(S(=O)(=O)c3ccc(Cl)cc3)CC2)cc1 | 11.4%
35 | Cc1ccc(NC(=O)CCCNC(=O)c2ccc(Cl)cc2)cc1S(=O)(=O)N1CCOCC1 | 2.83%
36 | COC(=O)c1sccc1NS(=O)(=O)c1ccc(F)cc1F | 0.87%
37 | O=S1(=O)CCOC[C@H](Cc2ccccc2)N1Cc1ccccc1Br | 4.8%
38 | CCOC(=O)c1ccccc1N1C(=O)C2Sc3[nH]c(=O)sc3C(/C=C/c3ccccc3)C2C1=O (configuration not stated) | 1.84%
39 | CCOc1ccc(/C(O)=C2/C(=O)C(=O)N(Cc3cccnc3)C2c2ccc(N(C)C)cc2)c(C)c1 (configuration not stated) | -1.88%
40 | COc1cccc(C(=O)Nc2nnc(S(=O)(=O)N(C)c3ccccc3)s2)c1 | -2.38%
41 | CCOC(=O)C1Sc2[nH]c(=O)sc2C(c2ccc(Cl)cc2)C1C(=O)OCC (configuration not stated) | 27% (active)
42 | Cc1cc2oc(=O)cc(CN(C)Cc3ccc(OC(F)F)cc3)c2cc1Cl | -0.62%
43 | COc1cccc(/C=N/Nc2ccc(S(=O)(=O)Nc3ccccc3C(=O)O)cc2[N+](=O)[O-])c1O | 32.2% (active)
44 | CCN(CC)CCCC(C)n1c2nc(=O)[nH]c(=O)c-2nc2cc(Cl)ccc21 (configuration not stated) | 26% (active)
45 | COc1cc(C(=O)NCC(=O)NCCSc2ccc(Br)cc2)cc(OC)c1OC | 18.7%
46 | Cc1ccc(NS(=O)(=O)c2ccc(N/N=C/c3ccccc3OCC(=O)O)c([N+](=O)[O-])c2)c(C)c1 | 4.33%

Row | Compound | inhibition
47 | CC(C)NC(=O)Nc1cccc2c1O[C@H](CN(C)S(=O)(=O)c1cccs1)[C@@H](C)CN([C@H](C)CO)C2=O | 6.94%
48 | CCO/N=C(/C)c1c(O)cc(-c2ccccc2)n(-c2ccccc2)c1=O | 7.22%
49 | CCCS(=O)(=O)Nc1c(C(=O)O)[nH]c2ccccc12 | 1.36%
50 | CN(C)c1nc(N)nc(CSc2nnnn2-c2cccc3ccccc23)n1 | 1.2%
51 | Cc1ccc(S(=O)(=O)NCCC(c2ccccc2)c2ccccc2)cc1C(=O)O | 29% (active)
52 | CC(C)(C)NC(=O)c1cccc(NC(=O)Cc2ccc(Br)cc2)c1 | 28.1% (active)
53 | Cc1cc(=O)[nH]c(SCc2cc(Cl)ccc2OC(F)F)n1 | 26.4% (active)
54 | NNC(=O)CSc1nnc(-c2ccccc2)n1-c1ccccc1 | 17.7%
55 | CC1CN(C(=O)c2cc(COc3c(F)cccc3F)on2)CCN1C (configuration not stated) | 0.48%
56 | CCCC1NC(=S)NC(C)=C1C(C)=O (configuration not stated) | -9.47%
57 | Cc1ccc(NC(=O)N2CCSc3ccccc32)cc1 | 7.44%
58 | Cc1c(C)c2c(OCC(=O)N[C@@H](C(=O)O)c3ccccc3)cc3c(c2oc1=O)CCC(C)(C)O3 | 38% (active)
59 | CCCCc1nc2cc(C(=O)NCCc3cnn(C)c3)ccc2o1 | -4.49%
60 | Cc1ccc2c(O)c(Cc3ccccc3)c(=O)[nH]c2n1 | 0.81%
61 | N#Cc1c(-c2ccccc2)nc(SCc2cccc(C(F)(F)F)c2)[nH]c1=O | 14.2%
62 | CCOC(=O)C1(Cc2ccccc2C)CCCN(C(=O)c2ccc(COC)o2)C1 (configuration not stated) | 5.55%
63 | CCc1ccc(NC(=O)CN2C(=O)CSC2=O)cc1 | 4.64%
64 | Cc1ccc(S(=O)(=O)NCCCn2ccnc2)cc1C(=O)NC(C)C | 2.08%
65 | CC12c3ccccc3C(c3ccccc31)C1C(=O)N(Cc3cccnc3)C(=O)C12 (configuration not stated) | 1.4%
66 | CSc1ccc(S(=O)(=O)N2CCC(C(=O)NCCc3ccccc3)CC2)cc1 | 0.35%
67 | O=C(NCCN1CCN(C(=O)c2cccc([N+](=O)[O-])c2)CC1)C(=O)NCc1ccc(Cl)cc1 | 10.4%
68 | Cc1ccc(S(=O)(=O)N2CCC(N3CCCCCC3)CC2)cc1 | 5.12%
69 | NC(=O)COc1ccc(/C=N/NC(=O)C2CCCN2S(=O)(=O)c2ccc(Cl)cc2)cc1 (configuration not stated) | 2.71%

Row | Compound | inhibition
70 | CN(C)S(=O)(=O)c1cccc(C(=O)OCC(=O)N2CCCC2=O)c1 | 0.79%
71 | COc1ccc(S(=O)(=O)NCCCc2ccccc2)cc1 | 13.7%
72 | Cc1ccc(O)c(CNc2nc3ccccc3[nH]2)c1 | 0.09%
73 | O=C(CSc1nc(C2CC2)nc2ccccc12)Nc1cccc(O)c1 | -0.49%
74 | C=CCn1c(-c2ccc3[nH]c(C)c(C)c3c2)n[nH]c1=S | -1.88%
75 | O=C(CNC(=O)OCc1ccccc1)Oc1cc2oc(=O)cc(-c3ccccc3)c2cc1Cl | 45.7% (active)
76 | CC1CN(Cc2ccco2)C(=S)N(c2ccccc2)C1=O (configuration not stated) | 5.61%
77 | CN(Cc1cc2cc(F)ccc2[nH]1)Cc1nc(-c2cnccn2)no1 | 3.21%
78 | CC(OC(=O)/C=C/c1ccccc1)C(=O)NC1CCCCC1C (configuration not stated) | 1.18%
79 | CC(Oc1ccc(Cl)cc1)c1ccnn1S(C)(=O)=O (configuration not stated) | 29.6% (active)
80 | COc1ccc(CNCCCNCc2ccc(OC)c(OC)c2)cc1OC | 2.53%
81 | CC(C=Cc1ccccc1)=NNS(=O)(=O)c1ccc([N+](=O)[O-])cc1 | 6.62%
82 | N#Cc1ccc(C(c2nnnn2CCc2ccccc2)N2CCCCCC2)cc1 (configuration not stated) | 25.7% (active)
83 | COc1ccc(Cl)cc1NC(=O)CCS(=O)(=O)c1ccc(Br)cc1 | 10%
84 | Cc1cc2oc(=O)cc(CN3CCN(Cc4ccccc4)CC3)c2cc1C | -2.46%
85 | CSCCC(NC(=O)COc1ccccc1)C(=O)N1CCN(c2cccc(C(F)(F)F)c2)CC1 (configuration not stated) | 7.1%
86 | O=C(CCC(=O)N1CCN(S(=O)(=O)c2ccc(Cl)cc2)CC1)NCc1cccc(C(F)(F)F)c1 | 26.5% (active)
87 | O=C(c1cccc(S(=O)(=O)N2CCCCCC2)c1)N1CCN(Cc2ccccc2)CC1 | 0.99%
88 | CC1CN(Cc2ccccc2)C(=S)NC1=O (configuration not stated) | 29.8% (active)
89 | CCCc1[nH]nc2c1C(c1ccc(Br)s1)C(C#N)=C(N)O2 (configuration not stated) | 19.3%
90 | C=CC(=O)Nc1ccc(Nc2ccnc(Nc3ccc(N4CCN(C)CC4)cc3)n2)cc1 | 1.32%
91 | NS(=O)(=O)c1ccccc1NC(=O)c1c(O)c2ccccc2[nH]c1=O | 2.89%
92 | CN(C)CCNC(=O)c1ccc(Cl)c2cc3ccccc3nc12 | -1.08%
